Screens from PubChem BioAssay.
FLuc modulator – firefly luciferase modulation, counter-screen for miR-21 project. P08659. Potency, µM (top dose mostly 57.5 µM), for the others: at the highest dose activity change, negative = inhibition, most hits filed as inhibitors. purified FLuc, Km substrates, luminescence inhibition. AID 588342. 360,000 compounds, 6.9% hits;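 further: plate controls were vehicle for no effect and reference inhibitor for full effect; nearly all actives have a fitted effect of over 55% in size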
Target sequence (P08659 whole entry, looked up): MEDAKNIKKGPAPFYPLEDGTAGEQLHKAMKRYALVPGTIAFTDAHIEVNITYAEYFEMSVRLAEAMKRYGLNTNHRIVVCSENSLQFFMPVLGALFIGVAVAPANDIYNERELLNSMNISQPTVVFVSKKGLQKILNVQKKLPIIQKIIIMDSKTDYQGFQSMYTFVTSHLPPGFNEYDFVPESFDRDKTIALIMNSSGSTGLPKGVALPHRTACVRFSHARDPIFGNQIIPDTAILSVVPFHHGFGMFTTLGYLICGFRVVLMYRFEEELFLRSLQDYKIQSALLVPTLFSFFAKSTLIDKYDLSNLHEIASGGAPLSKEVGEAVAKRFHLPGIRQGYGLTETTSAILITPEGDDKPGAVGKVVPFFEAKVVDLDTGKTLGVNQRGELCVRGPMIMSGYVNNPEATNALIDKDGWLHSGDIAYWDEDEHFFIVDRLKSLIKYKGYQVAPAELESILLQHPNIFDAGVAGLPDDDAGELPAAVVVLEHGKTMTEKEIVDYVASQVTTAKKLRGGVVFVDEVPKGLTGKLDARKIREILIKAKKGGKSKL
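Purified P. pyralis luciferase, 10 nM final, with Km-level 10 uM D-luciferin and 10 uM ATP in 50 mM Tris acetate pH 7.5, 10 mM Mg acetate, 0.01% Tween-20, 0.05% BSA; 6-point qHTS titration about 60 µM downward; luminescence read.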
NPC1 promoter act – activators of NPC1 promoter; Huh7 NPC1 promoter luciferase reporter, 24 h; Potency, µM (titrated, usually from 9.22 µM), for the others: at the highest dose activation, usual class: activators; 320,000 compounds, 2.4% hits; further: % of control where 0% means no effect; nearly all actives have a fitted effect of over 60% in size
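Luminescence read-out of NPC1 promoter-driven luciferase in stably transfected Huh7 cells; compounds delivered in DMSO and left 24 h at 37C, 5% CO2, qHTS titration format.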
ELG1 repair inh – blocks ELG1-dependent DNA repair in HEK293T cells; HEK293T ELG1-luciferase reporter, luminescence, 16 h; DNA damage induced by 5-fluorouridine; Potency, µM (titrated, usually from 46.1 µM), inactives show at the top dose activity change, negative = inhibition, actives largely listed as inhibitors; 330,000 compounds, 2.3% hits; AID 504467; further: on the % scale 0 is the no-effect control and ±100 the full control effect; nearly all actives have a fitted effect of over 55% in size
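In this reporter screen, reduction of luminescence relative to DMSO vehicle indicated activity. Compounds and 5-fluorouridine were added together to 2,000 cells per well, incubated for 16 hr at 37 °C, then developed with ONE-Glo.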
Rab9 promoter act – Rab9 promoter activation | Huh7 Rab9 promoter-luciferase reporter, luminescence, 24 h | Potency, µM (top dose mostly 9.22 µM), for inactives: at the highest dose activation, negative = inhibition, actives largely listed as activators | 320,000 compounds, 2.8% hits | AID 485297; further: % of control where 0% means no effect; nearly all actives have a fitted effect of over 60% in size
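Huh7 reporter line, Rab9 promoter upstream of luciferase. Compound exposure 24 h at 37 °C in reduced-serum medium with 10% FBS. Read-out: luminescence.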
ELG1 genotox – induces genotoxicity in HEK293T cells with luciferase-tagged ELG1; HEK293T ELG1-luciferase reporter, luminescence, 16 h; Potency, µM (doses to about 46 µM), inactives show at the top dose activity change, positive = activation, usual class: activators; 330,000 compounds, 1.3% hits; AID 504466; further: % of control where 0% means no effect; nearly all actives have a fitted effect of over 60% in size
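HEK293T cells expressing luciferase-tagged ELG1 were treated with compound or DMSO for 16 hr at 37°C. Luciferase activity was then read after 30 min with ONE-Glo at room temperature; rising signal flags genetic stress.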
SMN2 splice up – increases expression of the SMN2 splice variant. HEK293 SMN2-luciferase splicing reporter, luminescence, 30-36 h. Potency, µM (highest dose often 46.1 µM), inactives show at the highest dose activity change, positive = activation, actives largely listed as activators. 210,000 compounds, 2.8% hits; further: % of control where 0% means no effect; nearly all actives have a fitted effect of over 55% in size
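qHTS luciferase splicing reporter: luminescence rises when SMN2 exon 7 is included in transfected HEK293 cells. Compound exposure lasted 30-36 h at 37C, with 4.5 mM final sodium butyrate as control, followed by a ONE-Glo read.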
* hit, by the source's call; [ ] = remark or other dose. Rows were chosen to be rich in hits. Some 9.3% of all compounds tested hit in one or more screens of this group. The call rests on the fitted dose curve; in most records, active means well fitted curve in the direction sought with a large enough effect; inconclusive means small, poorly fitted or top-dose-only effect, or another doubt; inactive means no such curve, though single readings can be large; an effect the other way counts as inactive or inconclusive. Potency means the concentration at half of the fitted maximal effect.

`O=C(CNS(=O)(=O)/C=C/c1ccccc1)OCC(=O)N1CCC(Cc2ccccc2)CC1` gave FLuc modulator 0.0%, NPC1 promoter act -1.0%, ELG1 repair inh -1.6%, Rab9 promoter act 0.8%, ELG1 genotox 0.0% and SMN2 splice up -12.7%.
For COc1nc(-c2ccc(C)cc2)ccc1-c1noc(-c2ccco2)n1 the results were FLuc modulator 19µM*, NPC1 promoter act inconclusive, ELG1 repair inh inconclusive, Rab9 promoter act inconclusive, ELG1 genotox inconclusive and SMN2 splice up -7.5%.
Screening COc1ccc(-c2cn(-c3ccc(C)c(Cl)c3)c(=S)[nH]2)cc1OC returned FLuc modulator -3.9%, NPC1 promoter act 11.4%, ELG1 repair inh 12.2%, Rab9 promoter act -6.0% and ELG1 genotox 7.3%.
`Cc1cccc(-n2cc(CNCCc3nc(C)cc(C)n3)c(-c3cccc(F)c3)n2)c1` gave FLuc modulator 15.1µM*, NPC1 promoter act -7.4%, ELG1 repair inh 23.1µM*, Rab9 promoter act -5.4% and ELG1 genotox -6.1%.
`O=[N+]([O-])c1ccc(N/N=C/c2c[nH]c3ccccc23)cc1` gave FLuc modulator inconclusive, NPC1 promoter act -1.6%, ELG1 repair inh inconclusive, Rab9 promoter act -2.3%, ELG1 genotox 15.3% and SMN2 splice up -9.8%.
`Cc1ccc(-c2nc(C3CCN(S(C)(=O)=O)CC3)no2)cc1` gave FLuc modulator inconclusive, NPC1 promoter act 22.7%, ELG1 repair inh inconclusive, Rab9 promoter act 17.4%, ELG1 genotox 7.3% and SMN2 splice up -1.5%.
`Cc1ccc(NC(=O)C(C)Sc2nc(-c3ccccc3)c(C#N)c(=O)[nH]2)c(C)c1` (centres undefined) gave FLuc modulator 12µM*.
For O=C(CN1C(=O)S/C(=C\c2ccccc2)C1=O)NCCCn1ccnc1 the results were FLuc modulator -13.5%, NPC1 promoter act -3.5%, ELG1 repair inh 8.4%, Rab9 promoter act -0.3% and ELG1 genotox -2.2%.
For CC(C)(C)C(=O)Nc1nc2c(s1)COc1ccccc1-2 the results were FLuc modulator inconclusive, NPC1 promoter act 4.2%, ELG1 repair inh -20.1%, Rab9 promoter act 15.5%, ELG1 genotox 27.8% and SMN2 splice up -27.9%.
For Cc1ccccc1C(=O)Nc1ccc(Br)c(C)n1 the results were FLuc modulator 23.9µM*, NPC1 promoter act inconclusive, ELG1 repair inh inconclusive, Rab9 promoter act inconclusive, ELG1 genotox 11.6µM* and SMN2 splice up 79.8%.
Screening O=C(Nc1ccc(Cl)c(Cl)c1)c1ccccc1 returned FLuc modulator 3.79µM*, NPC1 promoter act 3.16µM*, ELG1 repair inh inconclusive, Rab9 promoter act 1.58µM* and ELG1 genotox inconclusive.
`O=C(CSc1nnc(NC(=O)c2ccc(F)cc2)s1)NC1CC1` gave FLuc modulator 5.36µM*, NPC1 promoter act 2.51µM*, ELG1 repair inh inconclusive, Rab9 promoter act inconclusive and ELG1 genotox inconclusive.
Screening CC(C)[C@H](NC(=O)OCc1ccccc1)C(=O)NC(C=O)Cc1ccccc1 (some centres undefined) returned FLuc modulator 0.8%, NPC1 promoter act 4.6%, ELG1 repair inh 10.8%, Rab9 promoter act 0.2% and ELG1 genotox -2.9%.
Screening CCOc1ccc(NC(=O)c2ccc3nccnc3c2)cc1 returned FLuc modulator 16.9µM*, NPC1 promoter act 21.0%, ELG1 repair inh 3.7%, Rab9 promoter act inconclusive, ELG1 genotox inconclusive and SMN2 splice up -26.4%.
For CN1CCN(CCOc2ccc(-c3ccccc3)cc2)CC1 the results were FLuc modulator inconclusive, NPC1 promoter act 2.7%, ELG1 repair inh inconclusive, Rab9 promoter act 0.0% and ELG1 genotox 21.1%.
For O=C(c1ccccc1)c1nc[nH]c1C(=O)Nc1ccccn1 the results were FLuc modulator -17.5%, NPC1 promoter act 15.0%, ELG1 repair inh -1.2%, Rab9 promoter act 3.0%, ELG1 genotox inconclusive and SMN2 splice up 1.7%.
COc1ccc(CCNC(=O)C2CC(c3ccc(C(F)(F)F)cc3)=NO2)cc1 (centres undefined) was read as FLuc modulator 0.7%, NPC1 promoter act -3.4%, ELG1 repair inh -2.1%, Rab9 promoter act 0.4% and ELG1 genotox -2.4%.
Screening O=C(Nc1ccc(NC(=O)c2ccc3c(c2)OCCO3)cc1)c1ccccc1 returned FLuc modulator 2.3%, NPC1 promoter act -3.3%, ELG1 repair inh 21.6%, Rab9 promoter act -6.7% and ELG1 genotox inconclusive.
For CC(C)C(=O)Nc1cccc(NC(=O)c2cc3ccccc3o2)c1 the results were FLuc modulator 6.01µM*, NPC1 promoter act inconclusive, ELG1 repair inh inconclusive, Rab9 promoter act inconclusive, ELG1 genotox inconclusive and SMN2 splice up 17.8µM*.
`Cc1cc(C(=O)NCc2cccs2)no1` gave FLuc modulator 2.7%, NPC1 promoter act 0.5%, ELG1 repair inh 11.3%, Rab9 promoter act 2.3%, ELG1 genotox 6.5% and SMN2 splice up -1.7%.
For CCCOc1nc2c(c(=O)n(C)c(=O)n2C)n1Cc1cccc2ccccc12 the results were FLuc modulator -4.3%, NPC1 promoter act -3.7%, ELG1 repair inh 16.4µM*, Rab9 promoter act -0.9%, ELG1 genotox -27.5% and SMN2 splice up -54.3%.
`O=C(COC(=O)/C=C/c1cccc(Br)c1)NC1CC1` gave FLuc modulator 2.1%, NPC1 promoter act -1.1%, ELG1 repair inh 9.0%, Rab9 promoter act -4.9% and ELG1 genotox 1.2%.
Screening COc1coc(C(O)CN)cc1=O (centres undefined) returned FLuc modulator 2.9%, NPC1 promoter act 4.8%, ELG1 repair inh 2.1%, Rab9 promoter act 0.3%, ELG1 genotox 0.4% and SMN2 splice up 12.2%.
`Cc1nc(-c2ccccc2)sc1C(=O)/C=C/c1ccc(Cl)cc1` gave FLuc modulator -16.2%, NPC1 promoter act -3.2%, ELG1 repair inh 13.8%, Rab9 promoter act 0.2%, ELG1 genotox -7.1% and SMN2 splice up -23.6%.
Screening Cc1ccccc1OCc1nnc(SCC(=O)Nc2ccc(N3CCOCC3)c(Cl)c2)n1C returned FLuc modulator 19µM*, NPC1 promoter act 3.9%, ELG1 repair inh -22.9%, Rab9 promoter act -2.1%, ELG1 genotox -1.2% and SMN2 splice up -0.7%.
For NNc1nc(-c2ccccc2)nc2sc3c(c12)CCCC3 the results were FLuc modulator 0.536µM*, NPC1 promoter act 3.55µM*, ELG1 repair inh inconclusive, Rab9 promoter act 2.24µM*, ELG1 genotox 1.3µM* and SMN2 splice up -47.3%.
`COc1ccc(CSc2nc3ccccc3[nH]2)cc1` gave FLuc modulator 1.51µM*, NPC1 promoter act 0.398µM*, ELG1 repair inh inconclusive, Rab9 promoter act 0.501µM*, ELG1 genotox inconclusive and SMN2 splice up inconclusive.
COc1cccc(/C=C2\SC(=S)N(N3CCOCC3)C2=O)c1OC was read as FLuc modulator 16.9µM*, NPC1 promoter act -1.6%, ELG1 repair inh inconclusive, Rab9 promoter act -2.7%, ELG1 genotox inconclusive and SMN2 splice up 2.6%.
